Reference: PubChem BioAssay AID485290 (National Center for Advancing Translational Sciences (NCATS), 2010)
Out of some 350,000 compounds screened, about 990 (0.28%) were called active. About 2% were inconclusive and are not listed. The full list was thinned out, with actives kept by preference. Unmarked numbers belong to inactive results. Calls follow the shape of the dose curve; as a rule, active = well fitted inhibition curve with a large enough effect; inconclusive = small, poorly fitted or top-dose-only effect; inactive = no such curve, though single readings can be large or run the other way.

Target: Tyrosyl-DNA phosphodiesterase 1 (Homo sapiens) (UniProt Q9NUW8)
Test: qHTS Assay for Inhibitors of Tyrosyl-DNA Phosphodiesterase (TDP1); also: nearly all actives have a fitted effect of over 40% in size
Conditions: recombinant TDP1, AlphaScreen DNA substrate cleavage; series mostly up to 130 µM; activity change, negative = inhibition: at the top concentration
Procedure, shortened: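 AlphaScreen read-out: signal falls as enzyme removes the 3' tyrosine-FITC from a 5'-biotinylated DNA oligo (15 nM, 5 min, RT). Enzyme was E. coli-made recombinant Tdp1 at 1 nM, exposed to compound for 15 min beforehand; beads 10 ug/ml, 10 min.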
% is scaled to controls: 0 for no effect and ±100 for the full control effect; potency is read from the fitted curve at half-maximal effect.

Sequence of Tyrosyl-DNA phosphodiesterase 1 (Homo sapiens) (Q9NUW8 whole entry, looked up): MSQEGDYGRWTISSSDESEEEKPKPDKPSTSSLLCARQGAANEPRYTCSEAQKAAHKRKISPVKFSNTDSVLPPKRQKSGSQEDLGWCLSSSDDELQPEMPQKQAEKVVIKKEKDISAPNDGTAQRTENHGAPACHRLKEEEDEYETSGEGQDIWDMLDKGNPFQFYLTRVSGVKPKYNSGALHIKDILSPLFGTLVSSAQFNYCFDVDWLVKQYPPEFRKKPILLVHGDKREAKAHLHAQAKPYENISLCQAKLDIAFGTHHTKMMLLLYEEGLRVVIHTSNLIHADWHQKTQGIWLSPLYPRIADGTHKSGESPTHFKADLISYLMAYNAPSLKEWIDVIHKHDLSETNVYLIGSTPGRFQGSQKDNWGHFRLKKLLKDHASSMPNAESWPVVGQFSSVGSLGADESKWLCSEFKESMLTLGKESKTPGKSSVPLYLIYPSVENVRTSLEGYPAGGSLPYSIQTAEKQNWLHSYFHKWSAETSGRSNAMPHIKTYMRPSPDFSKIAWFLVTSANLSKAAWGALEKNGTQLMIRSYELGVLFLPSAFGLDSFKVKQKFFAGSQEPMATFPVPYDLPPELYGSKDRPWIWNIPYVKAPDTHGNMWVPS

Row | SMILES | activity change, negative = inhibition [%] | Potency
1 | COC(=O)c1ccccc1S(=O)(=O)Nc1ccc(OC)cc1 | 4.45 | 
2 | CC(=O)c1sc2nc(SCC(=O)N3CCCCC3)[nH]c(=O)c2c1C | -13 | 
3 | COc1ccc(C2Nc3ccccc3C(=O)N2Cc2ccco2)cc1COc1cccc(NC(C)=O)c1 (stereo unspecified) | -0.885 | 
4 | CCOC(=O)c1ccc(NC(=O)c2c(NCc3cccc(OC)c3)sc3c2CCC3)cc1 | 7.58 | 
5 | CCOCN(C(=O)Cn1c(C(C)O)nc2ccccc21)c1c(C)cccc1CC (stereo unspecified) |  | 89.1 µM (active)
6 | CCOC(=O)c1ccccc1NC(=O)CSc1nc2ccccc2c(=O)[nH]1 | 5.13 | 
7 | O=C1CC(c2ccccc2)CC2=C1C(c1ccco1)n1nc(C(F)(F)F)nc1N2 (stereo unspecified) | 2.22 | 
8 | CN(C)C(CNC(=O)c1ccc(OCc2cn3ccccc3n2)cc1)c1ccco1 (stereo unspecified) |  | 14.1 µM (active)
9 | Cc1ccc(C(=O)NC2CCN(C#N)CC2)cc1 | 1.25 | 
10 | COc1ccc(C(=O)Nc2cccc(C(=O)OCc3cc(=O)n4c5c(sc4n3)CCCC5)c2)cc1 | 1.25 | 
11 | C=CCNC(=O)c1ccc2nc(-c3ccco3)c(-c3ccco3)nc2c1 | -9.19 | 
12 | COc1ccc(S(=O)(=O)NCC(c2ccc(N(C)C)cc2)N2CCc3ccccc32)cc1OC (stereo unspecified) | 13.8 | 
13 | N#CN1CCC(NS(=O)(=O)c2cccc(F)c2)C1 (stereo unspecified) | -0.0717 | 
14 | COc1ccc(OC)c(CNC(=O)CCc2nc(-c3cccs3)no2)c1 | 0 | 
15 | COC(=O)c1ccc(NC(=O)c2cnn(-c3ccc(Cl)cc3)c2C2CCN(C(=O)OC(C)(C)C)CC2)cc1 | -1.06 | 
16 | CCOC(=O)c1ccc(NC(=O)c2c(NCc3cccs3)sc3c2CCCC3)cc1 | 9.48 | 
17 | Cc1ccc(OCc2cc(C(=O)N(C)CCc3ccccc3)no2)cc1C |  | 50.1 µM (active)
18 | COc1ccc(NC(=O)c2sc3nc[nH]c(=O)c3c2C)cc1 |  | inactive
19 | CCc1ccccc1NC(=O)c1ccc2nc(CCc3ccccc3)oc2c1 | -6.51 | 
20 | COc1cccc(OC2=NS(=O)(=O)c3ccccc32)c1 | 2.37 | 
21 | CN(C)Cc1cn(-c2ccccc2)nc1-c1ccccc1 | 0.719 | 
22 | CCN1CCN(C(c2ccc(C)cc2)c2c(O)cc(C)n(Cc3ccco3)c2=O)CC1 (stereo unspecified) | 5.41 | 

Row | SMILES | activity change, negative = inhibition [%] | Potency
23 | CCOC(=O)Cn1c(=O)n(-c2ccccc2OC)c2nc(-c3cccc(F)c3)nc(C(N)=O)c21 | 7.69 | 
24 | OCCNc1ncnc2oc(-c3ccco3)c(-c3ccco3)c12 | 0.0157 | 
25 | Brc1nc2ncnc(NCc3ccco3)c2[nH]1 | 1.07 | 
26 | Cc1cccc(N2CCN(C(=O)c3cccc(S(=O)(=O)N4CCc5ccccc5C4)c3)CC2C)c1 (stereo unspecified) | 0 | 
27 | CC(=O)c1ccc(S(=O)(=O)N(C)CCCC(=O)N(C)Cc2ccccc2F)cc1 |  | 79.4 µM (active)
28 | O=C(COc1ccccc1Cl)Nc1ccc2nc(SCC(=O)N3CCCC3)sc2c1 | 3.65 | 
29 | Cc1ccc(C(=O)COC(=O)C(Cc2c[nH]c3ccccc23)NC(=O)c2ccc(Br)cc2)cc1 (stereo unspecified) | 0.948 | 
30 | CN(CCOc1ccccc1)C(=O)c1cc(COc2c(F)cccc2F)on1 | -0.184 | 
31 | Cc1cccc(N2CCN(S(=O)(=O)c3ccc(-c4cc(C)no4)s3)CC2C)c1 (stereo unspecified) | 0.315 | 
32 | Oc1ccc(/C=C/c2c(F)cccc2F)c2cccnc12 | -16.6 | 
33 | Cc1nn2c(=O)cc(COC(=O)c3cccc(NC(=O)COc4ccccc4Cl)c3)nc2s1 | -1.25 | 
34 | Cc1ccc2nc(-c3ccncc3)cc(C(=O)Nc3ccc(OC(F)F)cc3)c2c1 |  | 50.1 µM (active)
35 | CCCCNC(=O)Cn1c(SCc2cccc(Cl)c2)nc2ccncc21 | 0.301 | 
36 | O=C1N/C(=C/c2cccn2-c2ccccc2)C(=O)N1c1cccc(Cl)c1 | 2.82 | 
37 | CCCC(=O)N1CCN(c2nc3c(OC)ccc(C)c3s2)CC1 | 0 | 
38 | CCN(CC)c1nc(C#N)nc(OC)n1 | -0.0347 | 
39 | Cc1nn(-c2ccc(N3CCCCC3)nn2)c(C)c1CCC(=O)NCc1ccc(F)cc1 | 0.649 | 
40 | O=C(CCNC(=O)c1ccccc1Cl)NN=Cc1ccco1 | -19.3 | 
41 | Cc1ccc(CCNC(=O)c2ccc(CS(=O)(=O)Cc3cccc(C)c3)o2)cc1 | 5.2 | 
42 | O=C(CCCCCNC(=O)c1ccccc1)N/N=C/c1ccccc1 | 0 | 
43 | Cc1ccc(Cc2cnc(N)s2)o1 |  | 20 µM (active)
44 | Cc1cc(C(=O)OCC(=O)N2c3ccccc3NC(=O)C2(C)C)c(C)n1-c1ccccc1 | 10.8 | 

Row | SMILES | activity change, negative = inhibition [%] | Potency
45 | CCN(CCCNC(=O)c1ccc(Sc2ccc(C)cc2)c(NC(C)=O)c1)c1cccc(C)c1 | 7.79 | 
46 | O=S(=O)(c1cccc(C(F)(F)F)c1)N1CCN(c2nc(-c3cccs3)nc3ccccc23)CC1 | -0.0669 | 
47 | CCc1ccc(NC(=O)CN2CCSc3ccc(S(=O)(=O)N4CCCC4)cc32)cc1 | 8.88 | 
48 | O=C(CSc1nc2ccc(Nc3nc(N4CCOCC4)nc(N4CCOCC4)n3)cc2s1)NCc1ccco1 | 7.41 | 
49 | CCc1nc(-c2cc(S(=O)(=O)N3CCN(c4ccc(OC)cc4)CC3)ccc2OC)no1 | 0 | 
50 | Cc1cc(=O)oc2cc(OC(C)C(=O)NCCc3ccc(S(N)(=O)=O)cc3)ccc12 (stereo unspecified) | 3.75 | 
51 | COc1cccc(-n2c(N)cc(=O)nc2SCC(=O)Nc2cc(C)on2)c1 | 4.83 | 
52 | N#Cc1c(N2CCCCC2)nc(N)c2c(N)nc(SCC(=O)O)cc12 |  | 50.1 µM (active)
53 | CCOC(=O)C1=NO[C@@]2(C=C(Br)C(=O)[C@H]3O[C@H]32)C1 |  | 8.91 µM (active)
54 | COc1ccc(-c2cn3nc(N4CCCC(C(=O)NCCCOC(C)C)C4)sc3n2)cc1 (stereo unspecified) | 6.21 | 
55 | Cc1ccc(-c2nc3ccccn3c2Nc2ccc(F)cc2)o1 | 4.27 | 
56 | CC(C)NC(=O)C(=O)N/N=C/c1ccco1 | -10.5 | 
57 | O=C(CCNC(=O)c1ccccc1)NN=Cc1ccc(Br)o1 |  | 14.1 µM (active)
58 | Cc1ccc(Cn2ncc3c4sc(C)cc4n(C)c3c2=O)c(C)c1 | -17.4 | 
59 | Cc1ccc(C2C=C(c3ccc(Cl)cc3)Nc3nc(NC(=O)CCC(=O)O)nn32)cc1 (stereo unspecified) | 6.98 | 
60 | N#Cc1ccc(OC2=NS(=O)(=O)c3ccccc32)cc1 | -0.673 | 
61 | COc1ccc(C2Nc3ccc(NC(=O)COC(C)=O)cc3C(=O)N2Cc2ccccc2)cc1COc1ccc(NC(C)=O)cc1 (stereo unspecified) | -3.82 | 
62 | Cc1cc(=O)oc2cc(NC(=O)C(C)Oc3ccccc3)ccc12 (stereo unspecified) |  | 56.2 µM (active)
63 | COc1cccc(C2c3c(ncn(-c4cccc(Br)c4)c3=N)Oc3ccc4ccccc4c32)c1 (stereo unspecified) | 3.6 | 
64 | COc1cccc(Cn2c(SCc3ccc(C(=O)N4CCC(C)CC4)cc3)nc3ccncc32)c1 | 5.06 | 
65 | Cc1ccc2nc(-c3ccncc3)cc(C(=O)Nc3ccc4c(c3)OCCO4)c2c1 | -8.22 | 
66 | Cc1cc(C)c2nc(-c3ccco3)cc(C(=O)O)c2c1 |  | 3.55 µM (active)
